The results in this text go back to the supplement of paper PMC10338343.

± gives the standard deviation.

The assay deals with EfPiwi piRISC loaded with L1MC piRNA (26 nt). The assay is described as follows: pre-steady-state target cleavage rate (min^-1); auxiliary factor: 500 nM Ephydatia muelleri Gtsf1; guide: L1MC piRNA 5'p-UAACUAAAUACUAUGCAAGCUGUAGG; MIWI and MILI are mouse PIWI proteins and EfPiwi is from a freshwater sponge; tags in brackets are library labels; higher = faster piRNA-guided slicing of the target. The procedure:
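Cleave-'n-Seq: a library of target RNAs (target site in constant flanks) at […] was incubated with 1 nM active freshwater sponge Ephydatia fluviatilis Piwi piRISC (synthetic 5'-monophosphorylated piRNA guide) with or without 500 nM EmGtsf1 at 33 °C for 1 min to 16 h. Uncleaved targets were sequenced and the pooled three trials fitted to a burst-and-steady-state model to give the pre-steady-state cleavage rate (min^-1). Sequence is the target site only. Fits with R² ≤ 0 are excluded.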
For the sequence UCCUGGAUGUCCUUGCAUAGUAUUAUAGUUA, the “pre-steady-state target cleavage rate” value was determined as 0.00424 ± 0.0041.

In the case of UCCUGCUACAGCUAGCAUAGUAUUUAGAUA, the “pre-steady-state target cleavage rate” value came out at 0.00409 ± 0.0015.

As to UCCUGGUUGUGCUUGCAUAGUAUUUAGUAA, the “pre-steady-state target cleavage rate” value is 0.00401 ± 0.0038.

As to UCCUGGAACUGCUUGCAUAGUAUUUAGAUA, the “pre-steady-state target cleavage rate” value is 0.00297 ± 0.002.

Regarding UCCUGGAUGAGCUUUCAUAGUAUUUAGUUA, the “pre-steady-state target cleavage rate” value came out at 0.00433 ± 0.0018.

Turning to UCCUGGAUCAGCUUGCAUAGUAUUUAGAUA, the “pre-steady-state target cleavage rate” value was determined as 0.00499 ± 0.0022.

Regarding UCCUGGAUGAGCUUGCAUAGUAUAUAGUUA, the “pre-steady-state target cleavage rate” value turned out to be 0.00625 ± 0.0026.

In the case of UCCUGGUACAGCUUGCAUAGUAUUUAUUUA, the “pre-steady-state target cleavage rate” value worked out at 0.00732 ± 0.0063.

In the case of UCCUGGAUGUGCUUGCAUACUAUUUAGAUA, the “pre-steady-state target cleavage rate” value is 0.00202 ± 0.0015.

Consider UCCUGGAUCUAGCUUGCAUAGUAUUUAGUUA, for which the “pre-steady-state target cleavage rate” value turned out to be 0.0755 ± 0.019.

On to UCCUGGAUGUCGAUGCAUAGUACUUAGUUA, for which the “pre-steady-state target cleavage rate” value turned out to be 0.00454 ± 0.0029.

UCCUGGAACUGCUAGCAUAGUAUUUAGUUA: the “pre-steady-state target cleavage rate” value was 0.0171 ± 0.0058.

Consider UCCUGCUACAGCUUCCAUUGUAUUUAGUUA, for which the “pre-steady-state target cleavage rate” value amounted to 0.00266 ± 0.0018.

As to UCCUGCUACCAGCUUGCAUAGUAUUUAGUUA, the “pre-steady-state target cleavage rate” value was determined as 0.0199 ± 0.0059.

As to UCCUCCUACAGGUUGCAAAGUAUUUAGUUA, the “pre-steady-state target cleavage rate” value is 0.0547 ± 0.011.

In the case of UCCUGGUACAGCUUGGUUAGUAUUUAGUUA, the “pre-steady-state target cleavage rate” value was found to be 0.00478 ± 0.0032.

With UCCUGGUACAGCUUGCAUAGUAUUCUAGUUA, the “pre-steady-state target cleavage rate” value came out at 0.0044 ± 0.003.

As for UCCUGGAUCAGCUUGCAUAGUAUUUUGAUA, the “pre-steady-state target cleavage rate” value is 0.00716 ± 0.003.

With UCCUGGAACAGCAUGCAUAGUAUUUAGUAA, the “pre-steady-state target cleavage rate” value turned out to be 0.00384 ± 0.0023.

Take UCCUGGAACAGCUUGCAUAGUAUUUAUUUA: the “pre-steady-state target cleavage rate” value stood at 0.00534 ± 0.0034.

For UCCUGGAUGUGCUUGCAUAGUAUUUAAUUA, the “pre-steady-state target cleavage rate” value is 0.113 ± 0.038.

Regarding UCCUGGAACAGCGUGCAUAGUAUUUAGUUA, the “pre-steady-state target cleavage rate” value was found to be 0.0168 ± 0.005.

On to “UCCUGGAACAGCUUGCAUAGUAUUUAGUUG [g2:g23:cont:t1G]”, for which the “pre-steady-state target cleavage rate” value was determined as 0.0115 ± 0.0034.

Turning to UCCUCCUACAGCUUGCAUAGUAUAUACAAA, the “pre-steady-state target cleavage rate” value was 0.00313 ± 0.003.

For UCCUGGAAGAGCUUGCAUAGUAUUUAGAUA, the “pre-steady-state target cleavage rate” value came to 0.00519 ± 0.0023.

As to UCCUGGUACAGCUUGCAUAGUAUAUUAGUUA, the “pre-steady-state target cleavage rate” value is 0.00489 ± 0.0026.

On to UCCUGGUACAGCUUGCAUAGUAUUUAGAAA, for which the “pre-steady-state target cleavage rate” value was 0.00435 ± 0.0017.

As for UCCUGGAUCUGCUUGCAUACUAUUUAGUUA, the “pre-steady-state target cleavage rate” value was 0.00859 ± 0.0023.

As for UCCUGGAACAGGAUGCAUAGUAUUUAGUUA, the “pre-steady-state target cleavage rate” value was 0.00753 ± 0.0018.

On to UCCUGGUUGAGCUUGCAUAGUAUUUAGUAA, for which the “pre-steady-state target cleavage rate” value worked out at 0.00604 ± 0.0023.

UCCUGGUACAGCUUGCAUAGUAUUUAGUCA: the “pre-steady-state target cleavage rate” value amounted to 0.00545 ± 0.0021.

As for UCCUGGAUCAGCUUGCAUAGUAUAAAGUAA, the “pre-steady-state target cleavage rate” value stood at 0.00455 ± 0.0038.

Regarding UCCUGCUACAGCUUGGAUAGAAUUUAGUUA, the “pre-steady-state target cleavage rate” value was determined as 0.0053 ± 0.0018.

As for UCCUGGAUCUGCUUGCUUAGUAUUUAGUUA, the “pre-steady-state target cleavage rate” value is 0.0931 ± 0.028.

UCCUCCUACAGCUUGCAUAGUAUUUUGUAA: the “pre-steady-state target cleavage rate” value was found to be 0.0056 ± 0.003.

Regarding UCCUCCUACUGCUUGCAUUGUAUUUAGUUA, the “pre-steady-state target cleavage rate” value is 0.0605 ± 0.016.

Turning to UCCUCCUACAGCUUGCGAUAGUAUUUAGUUA, the “pre-steady-state target cleavage rate” value was 0.00839 ± 0.0023.

UCCUGCUACAGCUUCCAUAGUAUUUAGAAA: the “pre-steady-state target cleavage rate” value was 0.00349 ± 0.0019.

As for UCCUGCUACUGCUUGCAUAGUAUUAAGUUA, the “pre-steady-state target cleavage rate” value came to 0.00584 ± 0.0021.

Regarding UCCUCGUACAGCUUGCAUAGUAUUAAGUUA, the “pre-steady-state target cleavage rate” value came to 0.00547 ± 0.0018.
